In paper PMC8384837, “Expanding the binding specificity for RNA recognition by a PUF domain” one finds binding signal data, which are given here for 5 sequences.

Experiment in all cases: yeast three-hybrid, YBZ-1, SC-Leu-His + 0.5 mM 3-AT, 4 days
Holding throughout (settings): tags: N-Gal4 AD-HA kept; label: inside an RPR1-promoter hybrid RNA with tandem MS2 sites; ssRNA

One assay concerns the target PUM1 PUF domain R8-RHP (Homo sapiens, UniProt Q14671 828-1176, N1122R;Y1123H;Q1126P). A digest of the protocol: (§1)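 Matching RNA elements and Pumilio-1 PUF domain libraries, randomized at the three base-contacting residues of every repeat, were co-expressed from a centromeric plasmid in strain YBZ-1 (LexA–MS2 coat fusion, HIS3 reporter). The repeat regions were PCR-amplified and Illumina-sequenced from cells grown four days on SC-Leu (input) or SC-Leu-His + 0.5 mM 3-AT (selection). The interaction score is the log change in variant frequency from input to selection. It is computed in log2, with a pseudocount of 1 for absent variants.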

A further assay concerns the target PUM1 PUF domain R3-YWT (Homo sapiens, UniProt Q14671 828-1176, C935Y;R936W;Q939T). A digest of the protocol:
as §1

The target in another assay is PUM1 PUF domain R5-DRL (Homo sapiens, UniProt Q14671 828-1176, C1007D;Q1011L). The essentials:
as §1

A further assay deals with PUM1 PUF domain R5-SKQ (Homo sapiens, UniProt Q14671 828-1176, C1007S;R1008K). The essentials: as §1
PUM1 PUF domain R5-SKQ, sequence (Q14671 828-1176 C1007S/R1008K): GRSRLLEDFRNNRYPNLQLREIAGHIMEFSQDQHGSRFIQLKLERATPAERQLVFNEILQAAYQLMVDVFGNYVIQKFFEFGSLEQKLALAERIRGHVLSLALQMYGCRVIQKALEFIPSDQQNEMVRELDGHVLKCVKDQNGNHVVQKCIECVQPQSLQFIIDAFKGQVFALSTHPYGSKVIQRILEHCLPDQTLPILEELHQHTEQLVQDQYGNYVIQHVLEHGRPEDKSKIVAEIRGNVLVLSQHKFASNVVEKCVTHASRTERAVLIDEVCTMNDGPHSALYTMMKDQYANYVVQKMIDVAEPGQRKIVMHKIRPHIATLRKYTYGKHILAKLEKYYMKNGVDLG
A further assay deals with PUM1 PUF domain R5-GPR (Homo sapiens, UniProt Q14671 828-1176, C1007G;R1008P;Q1011R). A digest of the protocol: as §1
PUM1 PUF domain R5-GPR, sequence (Q14671 828-1176 C1007G/R1008P/Q1011R): as the sequence (Q14671 828-1176 C1007S/R1008K) above, with S180G, K181P, Q184R counted along it
Another assay has as its target PUM1 PUF domain R1-RLE (Homo sapiens, UniProt Q14671 828-1176, S863R;R864L;Q867E). A digest of the protocol: as §1

PUM1 PUF domain R5-DRL, sequence (Q14671 828-1176 C1007D/Q1011L): as the sequence (Q14671 828-1176 C1007S/R1008K) above, with S180D, K181R, Q184L counted along it
PUM1 PUF domain R8-RHP, sequence (Q14671 828-1176 N1122R/Y1123H/Q1126P): as the sequence (Q14671 828-1176 C1007S/R1008K) above, with S180C, K181R, N295R, Y296H, Q299P counted along it
PUM1 PUF domain R3-YWT, sequence (Q14671 828-1176 C935Y/R936W/Q939T): as the sequence (Q14671 828-1176 C1007S/R1008K) above, with C108Y, R109W, Q112T, S180C, K181R counted along it
PUM1 PUF domain R1-RLE, sequence (Q14671 828-1176 S863R/R864L/Q867E): as the sequence (Q14671 828-1176 C1007S/R1008K) above, with S36R, R37L, Q40E, S180C, K181R counted along it

As to “GGCUAGAACUAGUGGAUCCCCCGGCGCCCGGCGGCUCGAGCCCGGGUAAGCGUAAAUAGUCUGCAUGCCGCCGGGCGCCAUGCCUGCAGGUCGACUCUAGAAAACAUG”, in the assay with PUM1 PUF domain R8-RHP, the binding signal was 5.5 log2 enrichment (interaction score).
For “GGCUAGAACUAGUGGAUCCCCCGGCGCCCGGCGGCUCGAGCCCGGGUAAGUGUAAUUAGUCUGCAUGCCGCCGGGCGCCAUGCCUGCAGGUCGACUCUAGAAAACAUG”, in the assay with PUM1 PUF domain R3-YWT, the binding signal is 2.71 log2 enrichment (interaction score).
For “GGCUAGAACUAGUGGAUCCCCCGGCGCCCGGCGGCUCGAGCCCGGGUAAGUGUGAAUAGUCUGCAUGCCGCCGGGCGCCAUGCCUGCAGGUCGACUCUAGAAAACAUG”, the binding signal was 1.6 log2 enrichment (interaction score) with PUM1 PUF domain R5-DRL and 2.39 log2 enrichment (interaction score) in the assay with PUM1 PUF domain R5-SKQ.
For the sequence “GGCUAGAACUAGUGGAUCCCCCGGCGCCCGGCGGCUCGAGCCCGGGUAAGUGUUAAUAGUCUGCAUGCCGCCGGGCGCCAUGCCUGCAGGUCGACUCUAGAAAACAUG”, the binding signal in the assay with PUM1 PUF domain R5-GPR is 2.39 log2 enrichment (interaction score).
Turning to “GGCUAGAACUAGUGGAUCCCCCGGCGCCCGGCGGCUCGAGCCCGGGUAAGUGUAAAUUGUCUGCAUGCCGCCGGGCGCCAUGCCUGCAGGUCGACUCUAGAAAACAUG”, in the assay with PUM1 PUF domain R1-RLE, the binding signal is 2.88 log2 enrichment (interaction score).
